HCMV antiviral – inhibitors of human cytomegalovirus. HFF cells, HCMV-luciferase reporter, 72 h; hits give low values. activity change, negative = inhibition, % at 57.5 µM. hit rate 4.5% among 410,000; in the data active means activity change below about -60%; inconclusive means no clear call, values can overlap the other calls; inactive means above about -39%
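After 16 h attachment at 37C, HFF cells received test compound and HCMV-luciferase (1 PFU/cell); reporter luminescence read 72 h later, data normalized against buffer-only and known inhibitor Salinomycin.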
FMDV inh – foot and mouth disease virus antiviral activity; AID 1159524; Potency, µM (top dose mostly 57.9 µM), for inactives: at the top dose activity change, negative = inhibition, usual class: inhibitors; FMDV antiviral cell-based qHTS; hit rate 1.2% among 410,000; calls by dose curve; tested in HEK293T cells; further: read-out not given here; potency means the concentration at half of the fitted maximal effect; nearly all actives have a fitted effect of over 45% in size
VACV mCherry inh – inhibitors of vaccinia virus infection (mCherry reporter signal) | Vaccinia virus mCherry reporter infection, fluorescence | Potency, µM (top dose mostly 36.5 µM), without a hit: at the highest dose activity change, negative = inhibition, most hits filed as inhibitors | hit rate 0.63% among 310,000; calls by dose curve; tested in A549 cells; further: potency means the concentration at half of the fitted maximal effect; nearly all actives have a fitted effect of over 35% in size
LASV entry inh – Lassa virus entry inhibition. hit rate 1.2% among 300,000. Lassa virus pseudotype entry inhibition, cell reporter. Potency, µM (highest dose often 37.9 µM), for inactives: at the top dose activity change, negative = inhibition, usual class: inhibitors; calls by dose curve; tested in HEK293 cells; further: potency means the concentration at half of the fitted maximal effect; nearly all actives have a fitted effect of over 50% in size
VACV Venus inh – inhibitors of vaccinia virus (Venus reporter); Vaccinia virus Venus reporter expression, fluorescence; Potency, µM (titrated, usually from 36.5 µM), without a hit: at the highest dose activity change, negative = inhibition, most hits filed as inhibitors; hit rate 0.46% among 330,000; calls by dose curve; tested in A549 cells; further: potency means the concentration at half of the fitted maximal effect; nearly all actives have a fitted effect of over 30% in size
MARV entry inh – inhibitors of Marburg virus binding or cell entry. hit rate 1.8% among 300,000. Marburg virus pseudotyped entry inhibition, cell reporter. Potency, µM (doses to about 37.8 µM), for inactives: top-dose activity change, negative = inhibition, most hits filed as inhibitors; calls by dose curve; tested in HEK293 cells; further: potency means the concentration at half of the fitted maximal effect
An asterisk follows results filed as active; i = inactive; ? = inconclusive; nt = no result given; [ ] = another dose, or the depositor's remark. Hits are enriched below; roughly 6.5% of the tested compounds scored in any of these assays. On the % scale 0 is the no-effect control and ±100 the full control effect.

SMILES | HCMV antiviral | FMDV inh | VACV mCherry inh | LASV entry inh | VACV Venus inh | MARV entry inh
CCCCCCCn1c2c(c(=N)c3ccccc31)CCC2 | -79* | 5µM* | ? | nt | ? | nt
Cc1c(C(=O)N2CCOc3ccc(Cl)cc3C2)sc2ncnc(NCCc3ccccn3)c12 | nt | -23% | i | nt | -4% | nt
COc1ccc2sc(N(Cc3cccnc3)C(=O)c3ccc4c(c3)OCCO4)nc2c1 | -90* | ? | -19%[7.34 µM] | ? | -20%[7.34 µM] | nt
CCC(C)NC(=S)Nc1ccccc1 (stereo not given) | -6 | 3% | i | 1%[46.1 µM] | -5% | -2%[46.1 µM]
CCCNC(=O)c1c[nH]c2ccc(S(=O)(=O)N(C)c3ccc(OCC)cc3)cc2c1=O | ? | ? | nt | ? | -26% | ?
CCOC(=O)c1ccc(N2C(=O)C(O)=C(C(C)=O)C2c2ccccn2)cc1 (stereo not given) | -16 | -15% | nt | -3% | nt | 2%
Cc1cnc2ccccc2c1/C=C/c1ccc(N(C)C)cc1 | nt | nt | -26% | nt | -19% | nt
COc1cccc(N2CCN(c3c4c(nc5nncn35)CCC4)CC2)c1 | -95* | ? | ? | -21%[46.1 µM] | ? | ?
O=S(=O)(c1ccc(Cl)c(Cl)c1)c1snnc1-c1ccccc1 | nt | ? | nt | 7.1µM* | ? | 5µM*
COc1ccc(NC(=S)N(CCN(C)C)C(C)c2ccco2)cc1 (stereo not given) | -62* | 27% | -10% | ? | -2% | ?
O=C1/C(=C/c2cccnc2)Oc2cc(OS(=O)(=O)c3ccc(F)cc3)ccc21 | 6 | 22µM* | nt | -22% | nt | ?
O=c1ccn([C@@H]2O[C@H](COP(=O)(O)O)[C@@H](O)[C@H]2O)c(=O)[nH]1 | nt | -17% | i | nt | -12% | nt
Brc1ccc2ncnc(Nc3cccc4ccccc34)c2c1 | -66* | nt | -22% | ? | -29% | ?
O=C(NCc1ccco1)/C(=C/c1ccc(C(F)(F)F)cc1)c1nc2ccccc2[nH]1 | -25 | 21% | nt | ? | nt | -29%
CC1(C)OC(=O)C2(Cc3ccc(Cl)cc3N3CCCC32)C(=O)O1 (stereo not given) | nt | nt | 26% | nt | 11% | nt
Nc1nonc1C(=O)N/N=C/c1ccc(-c2ccc(Cl)c(C(=O)O)c2)o1 | -73* | 4% | 2% | 19% | 3% | ?
Nc1nc(N)c2nc(CNc3ccc(C(=O)N[C@@H](CCC(=O)O)C(=O)O)cc3)cnc2n1 | nt | -16% | -13% | nt | -1% | nt
COc1ccccc1C1C=C(c2ccccc2)Nc2nnnn21 (stereo not given) | ? | -5% | nt | -27% | nt | -15%
CCN(CC)c1ccc2nc3ccccc3[n+](CC)c2c1 | nt | 7.9µM* | 50% | ? | ? | ?
CCc1nnc(NC(=O)[C@@H]2CCCN2C(=O)c2cccs2)s1 | nt | nt | -8% | nt | -11% | nt
CCC(=O)Nc1nonc1-c1nc2ccccc2n1Cc1cccc2ccccc12 | -104* | ? | ? | ? | ? | ?
CCOc1ccccc1NC(=O)CSc1nc(=O)n(CCN2CCOCC2)c2c1CCCC2 | -81* | 1% | -22% | -4% | -9% | 25%
CCN(CC)S(=O)(=O)c1ccc2c(c1)nc(CCC(=O)Nc1ccc3c(c1)OCO3)n2C | ? | -11% | -14% | 10% | -11% | ?
CCOC(=O)C1CSCCS(=O)(=O)N1Cc1ccc(F)cc1 (stereo not given) | 19 | nt | nt | nt | nt | nt
COC(=O)c1ccc2c(=O)n(CCCCCC(=O)N3CCN(c4cccc(C)c4C)CC3)c(=O)[nH]c2c1 | -36 | -21% | i | 1%[46.1 µM] | -14% | nt
SMILES | HCMV antiviral | FMDV inh | VACV mCherry inh | LASV entry inh | VACV Venus inh | MARV entry inh
CCn1c(N)nc2c1c(=O)n(C)c(=O)n2C | 7 | -21% | 11% | nt | 2% | -3%
COc1ccc(N(C(=O)c2ccccc2C)S(=O)(=O)c2ccc(C)cc2)cc1 | -20 | 2% | -20% | ? | -10% | nt
CCOc1ncccc1C(=O)OCC(=O)NCCc1ccc(S(N)(=O)=O)cc1 | -6 | -23% | nt | nt | nt | nt
COc1ccc(CCC(=O)Nc2ccc(OC)c(S(=O)(=O)N3CCCCC3)c2)cc1OC | -20 | ? | nt | nt | nt | nt
O=C(CCl)N(c1ccc(Cl)cc1)c1c[nH]c2ccccc12 | -105* | ? | ? | ? | 13µM* | ?
OCCCNCc1cc2cc3c(cc2nc1N1CCN(c2cccc(Cl)c2)CC1)OCO3 | nt | 1% | -13% | nt | -7% | nt
COc1ccc(C)cc1NC(=O)COC(=O)C1COc2ccccc2O1 (stereo not given) | -92* | -7% | nt | nt | nt | nt
Cc1ccccc1NC(=S)N1CCCN(Cc2ccc(F)cc2)C1 | -32 | -3% | nt | nt | nt | nt
Nc1ccc(C(=O)OCC2=NC3C=c4ccccc4=CC3=N2)cc1 (stereo not given) | nt | nt | nt | nt | nt | 1.6µM*
CCc1ccc(/C=C2\SC(=S)N(CCCC(=O)NC3=NCCS3)C2=O)cc1 | -74* | 14µM* | -6% | nt | -16% | nt
CN(C)CCCN(C(=O)c1ccc(Br)s1)c1nc2cc3c(cc2s1)OCO3 | -103* | -23% | 10µM* | nt | 13µM* | nt
NCC(=O)c1cccc([N+](=O)[O-])c1 | nt | nt | -17% | nt | 3% | nt
Cc1sc(NC(=O)c2ccccc2)c(C(c2ccccn2)N2CCN(CCO)CC2)c1C (stereo not given) | -62* | -29% | ? | -11% | ? | ?
COc1cc(C=NNc2ncnc3c2cnn3C(C)C)ccc1O | nt | nt | nt | 13µM* | nt | nt
CN(C)S(=O)(=O)c1cccc(NC(=O)c2ccc(Sc3nncn3C)c([N+](=O)[O-])c2)c1 | -38 | -5% | nt | nt | nt | nt
CCc1ccc(C(=O)Nc2nc(C)cs2)s1 | -34 | ? | -18% | 1.3µM* | -18% | ?
Cc1[nH]c2ccccc2c1/C=C/c1c[nH]c2ccccc12 | nt | nt | 23% | nt | 8% | nt
COc1ccc(N(C(=O)c2ccccc2C)S(=O)(=O)c2cccs2)cc1 | -77* | 19% | ? | ? | ? | ?
COc1ccccc1Cc1c(-c2ccc(C#N)cc2)nc2c(Cl)cc(C(F)(F)F)cn12 | nt | -15% | -19% | nt | 23% | nt
